Compound activity (PubChem)
Shown are actives, neighbours in structure and some others; about 7.5% of the full set was active somewhere.
FMDV antiviral = foot and mouth disease virus antiviral activity | 1.2% of 410,000 active | Potency, µM (highest dose often 57.9 µM), for the others: at the highest dose activity change, negative = inhibition, usual class: inhibitors | AID 1159524 | FMDV antiviral cell-based qHTS; calls by dose curve; tested in HEK293T cells; also: read-out not given here; potency is read from the fitted curve at half-maximal effect; nearly all actives have a fitted effect of over 45% in size
HCMV inh = human cytomegalovirus inhibition; HFF cells, HCMV-luciferase reporter, 72 h; active compounds read low; activity change, negative = inhibition, % at 57.5 µM; 4.5% of 410,000 active; in the data active = activity change below about -60%; inconclusive = no clear call, values can overlap the other calls; inactive = above about -39%
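Compounds were evaluated in HFFs infected with an HCMV luciferase reporter virus (MOI 1 PFU/cell). Luciferase in lysates collected 72 h post infection served as the replication measure.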
HCV inh = inhibitors of hepatitis C virus infection | 3.4% of 340,000 active | Potency, µM (series often up to 41.8 µM), without a hit: at the top dose activity change, negative = inhibition, actives largely listed as inhibitors | Huh7.5.1 HCVcc-Cre infection, luciferase reporter, 44 h; also: potency is read from the fitted curve at half-maximal effect
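Compounds are dispensed onto cells plated 4 h earlier at 1,000 per well, with HCVcc-Cre virus (about 0.5 moi) added next. Following 44 h of culture, luminescent signal is measured for 15 sec after 15 min with substrate at room temperature.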
Giardia FBPA inh = Giardia lamblia aldolase inhibition; A8B2U2; purified Giardia FBPA; Potency, µM (highest dose often 59.6 µM), inactives show at the highest dose activity, negative = inhibition, actives largely listed as inhibitors; 0.71% of 290,000 active; AID 2451; also: potency is read from the fitted curve at half-maximal effect; nearly all actives have a fitted effect of over 55% in size
Target sequence (A8B2U2 whole entry, looked up): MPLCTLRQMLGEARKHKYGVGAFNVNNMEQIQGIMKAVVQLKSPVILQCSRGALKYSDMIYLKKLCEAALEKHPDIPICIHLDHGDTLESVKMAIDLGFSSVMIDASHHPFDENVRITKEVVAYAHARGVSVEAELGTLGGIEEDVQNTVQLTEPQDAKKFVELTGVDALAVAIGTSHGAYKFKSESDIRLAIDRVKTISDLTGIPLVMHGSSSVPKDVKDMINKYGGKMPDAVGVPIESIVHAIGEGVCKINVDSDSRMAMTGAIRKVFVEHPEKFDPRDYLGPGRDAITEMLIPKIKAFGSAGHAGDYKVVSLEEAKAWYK
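40 nM FBPA preincubated 10 min at RT with compound (up to 57.5 uM final), then substrate plus GAPDH/TPI/NAD/arsenate coupling and diaphorase/resazurin added. Fluorescence read after 20 min at RT, 525/598 nm.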
Vaccinia Venus = vaccinia inhibition (Venus reporter). Potency, µM (titrated, usually from 36.5 µM), for the others: at the highest dose activity change, negative = inhibition, usual class: inhibitors. Vaccinia virus Venus reporter expression, fluorescence. 0.46% of 330,000 active; calls by dose curve; tested in A549 cells; also: potency is read from the fitted curve at half-maximal effect; nearly all actives have a fitted effect of over 30% in size
VACV mCherry inh = inhibitors of vaccinia virus infection (mCherry reporter signal); 0.63% of 310,000 active; Vaccinia virus mCherry reporter infection, fluorescence; Potency, µM (doses to about 36.5 µM), for inactives: at the top dose activity change, negative = inhibition, hits mostly inhibitors; AID 720579; calls by dose curve; tested in A549 cells; also: potency is read from the fitted curve at half-maximal effect; nearly all actives have a fitted effect of over 35% in size
Active calls of the source: *; i = inactive; ? = inconclusive; . = no result given; [ ] = another dose, or the depositor's remark. Unless noted, calls follow the shape of the dose curve; as a rule, active = well fitted curve in the direction sought with a large enough effect; inconclusive = small, poorly fitted or top-dose-only effect, or another doubt; inactive = no such curve, though single readings can be large; an effect the other way counts as inactive or inconclusive. % is scaled to controls: 0 for no effect and ±100 for the full control effect.

SMILES | FMDV antiviral | HCMV inh | HCV inh | Giardia FBPA inh | Vaccinia Venus | VACV mCherry inh
COc1ccc(C(=O)NC(=S)NNC(=O)c2cccnc2)cc1 | 15.7% | 16.8 | -4.7% | -23.1% | -13.0% | -20.8%
CN(C)c1ccc(C=Cc2ccnc3c(O)cccc23)cc1 | 0.0% | -98.6* | . | . | ? | ?
CCCNC(=O)C(Cc1cccc(Cl)c1)NC(=O)c1ccccc1 (stereo not given) | 11.3% | -19.1 | -1.1% | . | -23.6% | -11.8%
COc1cc(Cl)c(C)cc1NC(=O)c1cnc(N2CCCCC2)c2ccccc12 | -8.5% | 1.0 | . | . | -7.4% | -6.2%
CCc1ccc(CNC(=O)CCc2c(C)nn(-c3ccc(N4CCCCC4)nn3)c2C)cc1 | 15.6% | -10.6 | . | . | -9.0% | -10.2%
CCN(CCCNC(=O)c1cc2c(=O)[nH]c3ccccc3c2s1)c1ccccc1 | -4.2% | -81.2* | . | . | -14.5%[7.34 µM] | -10.1%[7.34 µM]
CC(C)NC(=O)Cn1cc(C(=O)c2ccccc2)c2ccccc21 | 2.1% | 96.0 | -6.5% | 12.3% | . | .
CN1/C(=C\C(=O)COC(=O)c2ccc(O)cc2)C(C)(C)c2ccccc21 | -27.7% | -20.9 | ? | 0.9% | . | .
Cc1cc(C)c2c(c1)/C(=C/C(=O)c1ccc(Br)s1)C(=O)N2 | ? | -103.2* | 11.2µM* | 2.6% | . | .
COc1cccc2sc(N(CCCN(C)C)C(=O)c3ccc(S(=O)(=O)N4CCc5ccccc5C4)cc3)nc12 | -7.2% | ? | ? | -22.9% | ? | ?
CCc1ccc(NC(=O)CCCc2nc(-c3ccco3)no2)cc1 | 9.2% | 5.9 | . | . | -10.1% | -9.9%
CN1CCN(S(=O)(=O)c2ccc(Sc3nnc(-c4cccs4)n3-c3ccccc3)nc2)CC1 | ? | 26.6 | ? | 8.9% | ? | 10µM*
Cn1nnnc1N=N/C(=N/Nc1ccccc1)c1ccccc1 | -5.8% | -85.7* | 3.98µM* | -0.1% | -29.4% | ?
COCOc1c2c(c(OCOC)c3c(OCOC)cccc13)/C(=N/N[S+](=O)([O-])c1ccc(C)cc1)C1=C2CCCC1 | . | . | . | -27.5% | . | .
CCc1ccc(NS(=O)(=O)c2ccc3oc(=O)ccc3c2)cc1 | 19.7% | -65.9* | -22.2% | -7.2% | -19.6% | -24.3%
COc1ccc(CCNc2cc(C)nc3c(-c4ccccc4OC)cnn23)cc1OC | -1.0% | . | 12.6µM* | -12.1% | -12.1% | -14.1%
CC(C)NC(=O)Cn1cc(C(=O)C2CC2)c2ccccc21 | 8.8% | -61.4* | 5.9% | 1.8% | . | .
CN(C)C(CNC(=O)c1cc(S(=O)(=O)N(C)c2ccc(F)cc2)ccc1Cl)c1ccco1 (stereo not given) | -7.6% | ? | ? | . | -9.5% | -4.9%
O=C(COC(=O)c1cccs1)Nc1nc(-c2ccccc2)cs1 | 31.4% | 145.8 | 34.8% | 2.7% | -10.0% | -9.5%
CN1CCN(Cc2ccc(OCc3ccccc3)cc2)CC1 | 28.9% | -10.2 | 5.62µM* | -5.0% | . | .
CCCCCCCCCCCCCCCC[N+](C)(C)CCN(Cc1ccc(OC)cc1)c1ncccn1 | 28.2µM* | . | 2.82µM* | 2.8%[21.7 µM] | 12.6µM* | ?
CN1C(=O)/C(=C2\SC(=S)N(CCCCCC(=O)O)C2=O)c2ccccc21 | -1.7% | ? | -9.0% | -0.9% | . | .
COc1ccccc1N1CCN(C(=O)c2ccccc2SCC(=O)N2CCCC2)CC1 | -1.2% | -25.1 | 6.7% | . | -24.3% | -1.6%
O=C(Nc1ccc(S(=O)(=O)NC2=NCCCCC2)cc1)c1ccc(C(F)(F)F)cc1 | ? | -66.9* | ? | -6.1% | . | .
CC(=O)c1ccc(F)c(-c2cc(C)cc3c2OC(CNC(=O)C[C@@H]2C[C@@H](C)NC(=S)N2)C3)c1 (stereo not given in full) | -9.4% | . | . | . | -5.6% | -18.5%
SMILES | FMDV antiviral | HCMV inh | HCV inh | Giardia FBPA inh | Vaccinia Venus | VACV mCherry inh
COCCn1c(SC(C)C(=O)Nc2ncc(Cl)cc2Cl)nc2ccccc21 (stereo not given) | ? | -69.7* | ? | 8.2% | 11.9% | ?
C/C(=N/NC(=O)c1ccccn1)c1ccco1 | . | 12.0 | 2.9% | . | -4.0% | -22.7%
CC(C)COCC(CN(Cc1ccccc1)c1ccccc1)N1CCCC1 (stereo not given) | ? | -67.0* | 3.7% | -25.4% | ? | -17.9%
CC(=O)c1cccc(NC(=O)C2Cc3c(-c4ccco4)ccnc3O2)c1 (stereo not given) | -9.6% | -61.8* | . | . | -14.5% | -2.5%
CCCn1c2ccccc2c2cnn(CC(=O)N3CCCC(C)C3)c(=O)c21 (stereo not given) | -4.3% | -61.8* | . | . | -14.5% | i
Cc1cc(C)nc(-n2nc(C)c3c2NC(=O)CC3c2cc(F)ccc2F)n1 (stereo not given) | -25.4% | -18.0 | . | . | -15.3% | -5.6%
CCC(=O)Nc1sc2c(c1C(N)=O)CCN(C(C)=O)C2 | -21.3% | 19.2 | 2.0% | -22.7% | -7.9% | -23.1%
Cn1nc(C(=O)NNC(=O)c2ccccc2Br)c2ccccc2c1=O | -6.1% | -11.4 | 20.5% | . | -6.1% | i
Cc1ccc(S(=O)(=O)N(OCc2ccccc2)C(C)C(=O)O)cc1 (stereo not given) | 12.5% | -18.7 | 22.4% | . | -5.1%[7.34 µM] | i[7.34 µM]
CC1CCC(NC(=O)Cn2c3c(c(-c4ccccc4Cl)cc2=O)CCC3)CC1 (stereo not given) | ? | -23.1 | 11.2µM* | -1.9% | ? | -14.3%
COC(=O)[C@@H](Cc1ccccc1)NC(=O)/C=C/[C@H]1O[C@@H](n2cnc3c(NC(=O)c4ccccc4)ncnc32)[C@H](O)[C@@H]1O | -10.2% | -14.2 | . | . | 3.2% | 21.4%
CN(C)S(=O)(=O)c1ccc(Cl)c(NC(=O)CSc2nc3c(cc2C#N)C(=O)CCC3)c1 | -16.1% | -20.1 | 9.4% | 0.5% | -9.8% | i
O=C(c1ccco1)N1CCN(C(=S)NCc2ccc(F)cc2)CC1 | -9.9% | 14.6 | 18.4% | 8.6% | -4.4% | -13.1%
CCc1ccc(CNC(=O)c2ccc(NC(=O)N3CC(C)Sc4ccccc43)cc2)cc1 (stereo not given) | -10.3% | 27.0 | . | . | -12.0% | i
O=C(/C=C/c1cccs1)Nc1nc(-c2ccccc2)cs1 | -46.6% | -15.1 | 22.4µM* | -11.9% | . | .
COc1ccc(NC(=O)/C=C/c2cccc(C(F)(F)F)c2)cn1 | ? | -31.5 | 11.2µM* | -10.5% | -21.6% | ?
CCn1c(COc2c(C)cccc2C)nnc1SCC(=O)N1CCN(c2ccccc2)CC1 | ? | ? | 35.5µM* | 11.4% | ? | .
O=C(Nc1ccc(OC(F)(F)F)cc1)N1CCN(c2ccnc3cc(Cl)ccc23)CC1 | ? | -84.7* | 11.2µM* | -0.1% | . | .
C=CCN(C(=O)c1csnn1)C(C(=O)NCc1ccc(F)cc1)c1ccccc1F (stereo not given) | -6.5% | 31.7 | -8.5% | 5.2% | 12.5% | -10.8%
CC1CN(C(=O)c2ccccc2OCc2ccc(Cl)cc2Cl)CC(C)O1 (stereo not given) | -22.1% | ? | 14.1µM* | . | . | .
Cn1nnnc1NN=Cc1ccccc1 | -10.0% | -31.5 | . | . | -14.8% | -12.3%
